BoNT-F LC inh: BoNT/F light chain protease inhibitors, primary screen, biochemical, flow cytometry, MLPCN library; Botulinum neurotoxin type F light chain protease (Clostridium botulinum); AID 588497, 2011; Multiplex microsphere protease cleavage assay; inhibition, % at 10 µM; actives 0.22% (n = 360,000); in the data active means inhibition above about 35%, passing the limit was not always enough; inconclusive means no clear call, values can overlap the other calls; further: plate controls were buffer without enzyme for full effect and enzyme alone for no effect
Autofluor counter: compound fluorescence in toxin protease inhibitor counterscreen; AID 624483; compound autofluorescence counterscreen, microsphere flow cytometry; stronger effect = higher value; fluorescence intensity (concentration not given with the values); actives 3.1% (n = 360,000); in the data active means fluorescence intensity above about 16000; inconclusive means no clear call, values can overlap the other calls
MazEF act: activators of E. coli MazEF toxin-antitoxin RNase, primary screen, biochemical, fluorescence, uHTS | Endoribonuclease toxin MazF (Escherichia coli (strain K12)), P0AE70 | FAM/BHQ RNA-DNA oligo cleavage fluorescence, 5 h | activation, % at 20 µM | actives 0.32% (n = 350,000) | AID 504720, 2011; in the data active means activation above about 50%
Target sequence (P0AE70 whole entry, looked up): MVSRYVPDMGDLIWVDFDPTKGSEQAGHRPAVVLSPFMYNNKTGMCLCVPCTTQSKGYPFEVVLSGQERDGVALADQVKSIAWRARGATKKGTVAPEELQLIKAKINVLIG
BoNT-A LC inh2: BoNT/A light chain protease inhibitors, primary screen, biochemical, flow cytometry, MLPCN library; Botulinum neurotoxin type A light chain protease (Clostridium botulinum A str. ATCC 3502); multiplex microsphere protease substrate cleavage; inhibition, % at 10 µM; actives 0.17% (n = 360,000); AID 588499, 2011; further: plate controls were buffer without enzyme for full effect and enzyme alone for no effect
Anthrax LF prot: Bacillus anthracis LF protease inhibitors, primary screen, biochemical, multiplex microsphere, MLPCN library | multiplex microsphere protease cleavage assay | actives 0.12% (n = 360,000) | inhibition, % at 10 µM | AID 588501, 2011; further: plate controls were buffer without enzyme for full effect and enzyme alone for no effect
* marks the source's active call; other numbers are inactive results; ? = inconclusive; · = not tested or not shown; ! = not confirmed by another sample. Hits are enriched below; roughly 3.6% of the tested compounds scored in any of these assays. Unless noted, no stated cut-off is given here; in the data, active means inhibition above about 30%; inconclusive means no clear call, values can overlap the other calls; inactive means below that.

SMILES | BoNT-F LC inh | Autofluor counter | MazEF act | BoNT-A LC inh2 | Anthrax LF prot
O=C(CCN1C(=O)/C(=C/c2ccccc2)SC1=S)NNC(=O)c1ccncc1 | 0 | 4730 | 135* | 0 | 3
CCc1nc(NCC2CCCO2)c2oc3ccccc3c2n1 (configuration not stated) | 0 | 3241 | -6 | 0 | -9
O=C(OCC#CCSc1nc2ccccc2s1)c1ccco1 | 3 | 19554* | 4 | 0 | 0
N#CC1(NC(=O)COc2ccc(S(=O)(=O)N3CCCC3)cc2[N+](=O)[O-])CCCCC1 | · | · | -2 | · | ·
O=C(NCCCn1ccnc1)Nc1ccc(Cl)cc1 | -5 | 24742* | 0 | ? | -2
COc1ccc(OC)c(C=Nc2ccccc2-c2nc3ccccc3[nH]2)c1 | -12 | 1954 | 2 | 0 | -3
COc1ccc(Nc2cccccc2=O)cc1 | -16 | 6217 | 2 | -1 | -11
O=C1CCC(=O)N1c1ccc(S(=O)(=O)Nc2cccc(Br)c2)cc1 | -10 | 3438 | 4 | -2 | -4
O=S(=O)(c1ccc(F)cc1)N1CCN(c2ccc(-c3ccccc3)nn2)CC1 | 4 | 4132 | 63* | 1 | -8
Cc1c(CCC(=O)O)c(=O)n2c([nH]c3ccccc32)c1C#N | 0 | 20757* | 3 | 0 | -3
CC(=NNC(=O)CSCC(=O)NN=C(C)c1ccccc1)c1ccccc1 | 4 | 3810 | 0 | 0 | 0
O=C(Nc1cccc(F)c1)C1CCN(c2nnnn2-c2ccccc2)CC1 | 3 | 15912 | 2 | 1 | -4
COc1ccc(N2CCc3c(C)nc4c(OC)cccc4c32)cc1 | -1 | 4379 | -1 | 0 | 0
COC(=O)[C@H](C)NC(=O)NC(C)CCc1ccccc1 (some centres not stated) | 2 | 21607* | -9 | 2 | 1
Oc1ccc(C[C@H]2CNC(=S)N2CC2CCCN2C[C@H](Cc2ccccc2)N2C[C@H](Cc3ccc(O)cc3)N(CC3CCCCC3)C2=S)cc1 (some centres not stated) | -5 | 5949 | · | 0 | -3
CC(C)=CCOc1ccc2c(C)c(CC(=O)N3C[C@H]4C[C@@H](C3)c3cccc(=O)n3C4)c(=O)oc2c1C | -5 | 4011 | 4 | 0 | -2
CCN1CCCC1CNC(=O)CCNC(=O)c1cc(OC)c(OC)c(OC)c1 (configuration not stated) | 0 | 10740 | -7 | 0 | -6
COc1cccc(Nc2nc(-c3ccccc3O)nc3ccccc23)c1 | 10 | 3007 | 75* | 0 | 12
O=C(c1ccc2c(c1)OCCCO2)c1cccs1 | -4 | 22559* | 3 | ? | -1
Cc1ccc(-c2cc(C#N)c(=O)n(Cc3c(Cl)cccc3Cl)c2)cc1 | -1 | 8112 | 58* | 0 | 1
C/C(=C\c1ccc(N(C)C)cc1)[N+](=O)[O-] | 0 | 22567* | 3 | 5 | 3
CC(C)CCn1cnc2c(NCc3ccccc3)ncnc21 | -4 | 24204* | 1 | -2 | -2
CCN1CCCCC(=N/O)/C(=N/O)CCCC1 | 38* | 3542 | 11 | -1 | 5
CCOC(=O)C1=CCN(S(=O)(=O)c2ccc(F)cc2)C1c1cccc(F)c1 (configuration not stated) | 15 | 3963 | · | 1 | -6
CCCCCCCC(=O)NNC(=O)c1ccc([N+](=O)[O-])cc1 | -5 | 24645* | 4 | -4 | -2
SMILES | BoNT-F LC inh | Autofluor counter | MazEF act | BoNT-A LC inh2 | Anthrax LF prot
CCOC(=O)C1CCN(C(=O)COC(=O)CNS(=O)(=O)c2ccc(SC)c([N+](=O)[O-])c2)CC1 | -3 | 5957 | 1 | -1 | -1
CCOC(=O)COn1c(=O)c(-c2ccccc2)[n+]([O-])c2ccccc21 | 31 | 3611 | 12 | 2 | 30*
Cc1nc(NC(=O)c2oc3ccccc3c2C)sc1C(=O)N(C)C | -3 | 24342* | 6 | -2 | -6
COc1cc(C(=O)NCC(C)C)cc(OC)c1OC | -1 | 16687* | 0 | -1 | -2
COC(=O)c1ccccc1NC(=O)c1cc2nc(C3CC3)cc(C(F)(F)F)n2n1 | -3 | 21329* | 3 | -4 | -2
CCCCn1nnnc1C1(C)CCC(=O)N1CCOc1ccccc1 (configuration not stated) | -4 | 4262 | · | 0 | -6
C[C@@H](C(=O)Nc1nccs1)N1C(=O)C2CC=CCC2C1=O (some centres not stated) | 8 | 3580 | 5 | 0 | -2
CC(=O)/C(=N/Nc1ccccc1)N1CCOCC1 | 3 | 22407* | -6 | 2 | -2
CC1(C(=O)O)CCC(C(=O)Nc2ccccc2)C1(C)C (configuration not stated) | -2 | 4253 | 5 | 0 | -10
CCc1ccc(CCC(=O)Nc2nnc(C)s2)o1 | -2 | 20941* | -3 | ? | 0
COC(=O)C(Cc1c[nH]c2ccccc12)NC(=O)C(=O)c1c[nH]c2ccccc12 (configuration not stated) | 2 | 5238 | 8 | -1 | -3
CCN(CC)S(=O)(=O)c1cc(C(=O)Nc2cccnc2)ccc1Cl | -1 | 11204 | 4 | 0 | -2
COc1ccc(N2CCN(CC(=O)Nc3c(C)cc(C)cc3C)CC2)cc1 | -2 | 17139* | 0 | -2 | 3
CN1CCC(N2CC3CC(C2)c2cccc(=O)n2C3)CC1 (configuration not stated) | -6 | 24622* | 12 | -2 | 0
COC(=O)c1cc(COc2ccc3c4c(c(=O)oc3c2)CCCC4)c(C)o1 | -14 | 9343 | 7 | -1 | -3
Cc1ccc(OCCNC(=O)Cn2cnc3c(=O)n(C)c(=O)n(C)c32)cc1C | -3 | 22531* | 1 | -1 | -2
N#CCC1c2ccccc2CCN1C(=O)Nc1cccc(Cl)c1 (configuration not stated) | -6 | 23621* | 2 | -2 | -9
Cc1ccc2c(c1)N(C(C)C(=O)N1CCC3(CC1)OCCO3)C(=O)CO2 (configuration not stated) | -2 | 5671 | 6 | 0 | -2
COc1ccc(NC(=O)C2CC(c3ccc(OC)c(OC)c3)=NO2)cc1OC (configuration not stated) | -22 | 10820 | 4 | 1 | -8
CCN(CC)c1ccc(C=N/C(C#N)=C(\N)C#N)cc1 | -8 | 17577* | -124 | 4 | -4
O=C1/C(=C/C=C/c2ccccc2)Oc2c1ccc(O)c2CN1CCN(CCO)CC1 | 4 | 4760 | -186 | 1 | 0
NC(=O)C1CCN(CCC(=O)Nc2ccc(Br)cc2)CC1 | -1 | 23853* | -11 | 0 | -3

Compound activity as filed in PubChem.
